SW480 rerep: inducers of DNA re-replication in SW480 colon cancer cells | SW480 DNA re-replication, Hoechst DNA content imaging, 48 h | Potency, µM (top dose mostly 46.1 µM), hits mostly activators | hit rate 1.8% among 340,000 | AID 624297; also: nearly all actives have a fitted effect of over 55% in size
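Cells (250 per well) received 23 nL compound or DMSO by pin tool and were kept 48 hr at 37 C, 5% CO2. Nuclei were then stained with Hoechst for 40 min and scanned for DNA content.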
KB-3-1 cytotox: KB-3-1 parental cell cytotoxicity. KB-3-1 viability, CellTiter-Glo ATP luminescence, 72 h. Potency, µM (top dose mostly 46.1 µM), usual class: cytotoxic. hit rate 1.4% among 400,000. AID 1347075; also: nearly all actives have a fitted effect of over 60% in size
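Cells are dispensed, compounds pinned in, plates held at 37 °C for 72 h, then CellTiter-Glo is added and luminescence read after 10 minutes. Cell line: parental KB-3-1 in phenol-red-free DMEM, 10% FBS.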
RGS4 inh: human RGS4 inhibition; Transcreener GDP fluorescence polarization, RGS4-accelerated GTP hydrolysis; Potency, µM (titrated, usually from 114 µM), actives largely listed as inhibitors; hit rate 0.039% among 390,000; AID 504845; also: nearly all actives have a fitted effect of over 75% in size
Target sequence (P49798 whole entry, looked up): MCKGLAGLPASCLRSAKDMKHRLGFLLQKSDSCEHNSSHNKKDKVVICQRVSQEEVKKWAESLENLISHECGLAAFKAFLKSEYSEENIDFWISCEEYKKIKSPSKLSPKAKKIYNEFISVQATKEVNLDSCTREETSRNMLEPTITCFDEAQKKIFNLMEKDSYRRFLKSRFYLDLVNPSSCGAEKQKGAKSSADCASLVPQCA
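MLSMR compounds (23 nl, pin-transferred) preincubated 10 min at room temperature with a 500nM (2x) first reagent, then RGS4 at 900nM (2x) plus Transcreener GDP mix added; fluorescence polarization (620/688 nm) read before and after 90 min at 30 °C.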
KB-V1 cytotox: KB-V1 MDR subline cytotoxicity | KB-V1 MDR cells viability, CellTiter-Glo, 72 h | Potency, µM (series often up to 46.1 µM), actives largely listed as cytotoxic | hit rate 3.4% among 400,000; also: nearly all actives have a fitted effect of over 60% in size
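KB-V1 MDR subline cells in DMEM (phenol-red free, 10% FBS) exposed to compounds in qHTS concentration series for 72 h at 37 degrees C. Viability read by CellTiter-Glo luminescence; concentration-effect curves fitted after normalization and correction.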
TSG101-PTAP inh: blocks PTAP/TSG101 interaction to inhibit HIV-1 budding | Q99816 | Fluorescence polarization, FITC-PTAP peptide / Tsg101 binding | Potency, µM (highest dose often 115 µM), usual class: inhibitors | 340,000 tested, under 10 active; active = well fitted inhibition curve with a large enough effect in the main read-out, with a control signal flat, not every such curve was filed as active; inconclusive = small, poorly fitted or top-dose-only effect, or effect the other way, or a change in a side signal; inactive = no such curve, though single readings can be large or run the other way
Target sequence (Q99816 whole entry, looked up): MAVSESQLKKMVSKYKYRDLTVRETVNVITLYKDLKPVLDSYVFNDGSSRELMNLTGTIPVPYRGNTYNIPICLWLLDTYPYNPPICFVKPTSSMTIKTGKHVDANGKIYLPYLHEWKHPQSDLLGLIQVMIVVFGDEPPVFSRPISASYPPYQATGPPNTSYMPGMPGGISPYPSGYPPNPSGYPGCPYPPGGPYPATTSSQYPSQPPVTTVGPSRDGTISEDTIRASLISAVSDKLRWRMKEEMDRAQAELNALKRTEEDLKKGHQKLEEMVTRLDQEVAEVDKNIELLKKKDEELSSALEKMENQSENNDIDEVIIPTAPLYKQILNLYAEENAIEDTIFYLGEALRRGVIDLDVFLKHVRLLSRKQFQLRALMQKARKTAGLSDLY
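Fluorescence anisotropy tracks displacement of a FITC-tagged PTAP peptide (50 nM) from the Tsg101 binding domain (10 uM), following a 20 min room-temperature incubation at pH 7.5.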
MCF10A rerep: DNA re-replication induction in MCF 10a cells; Potency, µM (highest dose often 46.1 µM), hits mostly activators; MCF 10A DNA re-replication, Hoechst nuclear intensity, 48 h; hit rate 2.9% among 350,000; also: nearly all actives have a fitted effect of over 50% in size
Hits are given with their value; n = inactive; u = inconclusive; x = no result shown; [ ] = dose if it differs, or a comment. Most compounds without a hit are left out; they make up all but 6.6% or so of the library. Unless noted, calls follow the shape of the dose curve; as a rule, active = well fitted curve in the direction sought with a large enough effect; inconclusive = small, poorly fitted or top-dose-only effect, or another doubt; inactive = no such curve, though single readings can be large; an effect the other way counts as inactive or inconclusive.

SMILES	SW480 rerep	KB-3-1 cytotox	RGS4 inh	KB-V1 cytotox	TSG101-PTAP inh	MCF10A rerep
COc1ccc(C(=O)N/N=C/c2c[nH]c3ccccc23)cc1	u	n	n	n	n	n
O=S(=O)(Nc1cccc2ccccc12)c1ccc2ccccc2c1	x	x	n	x	x	x
O=C(CSC1CS(=O)(=O)c2cc([N+](=O)[O-])ccc21)NNC(=O)c1ccccc1 (centres undefined)	9.2µM	n	n	n	n	u
CCc1ccc(C(=O)NC(=S)Nc2ccc(N3CCOCC3)cc2)cc1	n	n	n	18.4µM	n	n
Cn1c2ccccc2c2cc(/C=N/NC(=O)c3cc(O)ccc3O)ccc21	n	n	n	n	n	3.66µM
COc1ccc(OC)c(S(=O)(=O)Nc2cc(OC)c(Cl)cc2OC)c1	n	n	n	n	n	u
C[C@H](NC(=O)OC(C)(C)C)c1nnc(SCc2ccc(Cl)cc2Cl)o1	x	u	n	18µM	x	x
CCc1cccc(C)c1NC(=O)C1CCN(S(=O)(=O)c2c(C)noc2/C=C/c2c(C)cc(C)cc2C)CC1	x	x	n	x	x	x
Cc1ccc(NC(=O)c2ccncc2)cc1S(=O)(=O)N(C)C	n	n	n	n	n	n
O=C(CNCC1CCCO1)Nc1ccc(N2CCCCCC2)cc1 (centres undefined)	n	n	n	21µM	x	n
Cc1ccc(S(=O)(=O)[N-]c2nc3ccccc3nc2-n2cc[n+](Cc3ccccc3)c2)cc1	u	n	n	n	n	u
COC(=O)C1=C[C@@H](C(=O)OC)C2C3=C(C(=O)[C@@]2(C)NC(=O)c2ccccc2)[C@H](C)n2c(=O)n(C)c(=O)n2[C@@H]3C1 (some centres undefined)	x	x	n	x	x	x
Nc1[nH]c(C(=O)c2ccccc2)c(-c2ccc(Br)cc2)c1C(=O)NCCc1c[nH]c2ccccc12	x	n	x	u	x	x
COc1ccc(-n2nnc3c(=O)n(CC(=O)N4CCCc5ccccc54)cnc32)cc1	n	n	n	n	n	n
CCOC(=O)c1nnn(-c2nonc2-n2cccc2)c1CCl	u	u	n	u	n	u
Cc1cccc(OCc2nnc(SCC(=O)N(C(C)C)C(C)C)n2Cc2ccco2)c1C	20.6µM	n	n	10.3µM	n	u
Cc1cc(C)n(-c2cccc(Cl)c2)c(=O)c1C#N	n	n	n	n	n	n
Cc1ccc2occ(/C=N/NC(=O)c3ccccc3O)c(=O)c2c1	18µM	u	n	n	n	n
COc1ccc(OC)c(NC(=O)CN(C)S(=O)(=O)c2ccc(C(=O)N3CCOCC3)s2)c1	x	n	n	n	x	x
CN(C)CC(C)(C)CNC(=S)Nc1ccc(S(=O)(=O)N2CCOCC2)cc1	26µM	n	n	u	n	n
COc1ccc(CNC(=O)CCc2c(C)nc3c(c(C)nn3-c3ccccc3)c2C)cc1	x	n	n	n	x	x
COc1cccc(NC(=O)/C=C/c2ccco2)c1	n	n	n	u	n	n
Cc1ccc(-n2nnnc2Sc2nc([N+](=O)[O-])nn2C)c(C)c1	u	u	n	n	n	n
COC(=O)c1ccc(C(=O)OC)c(NC(=S)N2CC(C)CC(C)C2)c1 (centres undefined)	n	n	n	15µM	n	n
O=S(=O)(c1ccc(Br)s1)N1CCN(c2cccc(C(F)(F)F)c2)CC1	x	n	n	n	x	x
SMILES	SW480 rerep	KB-3-1 cytotox	RGS4 inh	KB-V1 cytotox	TSG101-PTAP inh	MCF10A rerep
COc1ccc(C)c2sc(N(Cc3cccnc3)C(=O)C3CCCCC3)nc12	x	n	u	n	x	x
CCOc1ccc(-n2c(/C=C/c3cccc(F)c3)nc3cc(OC)c(OC)cc3c2=O)cc1	x	u	n	n	x	x
CC1=C(C(=O)Nc2ccccc2)C(c2cccnc2)n2nc(SCc3ccccc3Cl)nc2N1 (centres undefined)	x	n	n	n	x	x
CCOC(=O)N1CCN(Cc2nc3cc(NC(=O)CC)ccc3n2C)CC1	n	n	n	n	n	n
CC1(C)Cc2nc3sc4c(=O)n(CC(=O)NCc5ccccc5)cnc4c3cc2CO1	u	2.59µM	n	3.66µM	n	6.51µM
COc1cc2c(c(OC)c1OC)-c1ccc(SC)c(=O)cc1C(NC(=O)c1ccccc1)CC2 (centres undefined)	0.015µM	0.0092µM	n	0.73µM	n	u
O=C(Nc1ccc2nc3n(c(=O)c2c1)CCCCC3)c1c(F)ccc([N+](=O)[O-])c1F	1.3µM	2.31µM	u	16.4µM	n	u
COc1ccccc1N1CCN(CC(O)c2c(C)[nH]c3ccccc23)CC1 (centres undefined)	u	n	n	n	n	18µM
CCOC(=O)/C=C/C(=O)Nc1nccs1	u	n	n	n	n	18.4µM
CCN1C(=O)N(CC)C(O)(c2ccccc2)C1(O)c1ccccc1 (centres undefined)	n	n	n	u	n	n
Cc1cc(C(=O)NNc2ccc(F)cc2)no1	n	u	n	n	n	13µM
CCCCCCOC(=O)C[N+](C)(C)CCOC1CC2CCC1(C)C2(C)C (centres undefined)	n	n	n	n	n	u
CS(=O)(=O)Nc1cccc(C2=NN(C(=O)c3ccco3)C(c3ccco3)C2)c1 (centres undefined)	u	u	n	n	n	u
Cc1[nH]c2ccccc2c1SCC(=O)N1CCCCC1	n	n	n	n	n	5.8µM
COc1ccc(-n2c(=O)c3c4c(sc3n(Cc3ccc(C)cc3C)c2=O)CCC4)c(OC)c1	x	n	n	n	x	x
COc1cc(N(C)C)c(OC)cc1C=O	x	n	x	n	x	x
CCn1ncc(/C=C/C(=O)NCc2cnn(C)c2C)c1C	n	n	n	n	n	n
O=C(CSc1nc2ccccc2c2nc(-c3ccccc3)nn12)Nc1ccc(F)cc1	x	n	n	n	x	x
CCC1=Nc2cc(C(=O)NCCCOC)ccc2Sc2ccc(Br)cc21	x	0.82µM	n	u	x	x
COc1ccc(NS(=O)(=O)c2ccc(N3CCOCC3)c(NC(=O)c3ccccc3Cl)c2)cc1	u	16µM	n	10µM	n	u
C=C1C(=O)O[C@@H]2[C@H]1[C@@H](OC(=O)/C(C)=C/C)C/C(C)=C\C(=O)/C=C(\C)[C@@H]2O	u	2.91µM	n	u	n	n
Cc1ccc(CSc2nnc(-c3ccc4c(c3)OCO4)o2)cc1	n	n	n	n	n	n
CC(=O)c1sc(Nc2ccccn2)nc1C	n	15µM	n	u	n	n
COC(=O)c1c(Oc2ccc(Br)cc2)nnc(-c2ccccc2)c1-c1ccccc1	x	u	n	u	x	x
COc1ccc(/C=C2\CCc3ccccc3C2=O)cc1Cn1nc(C)cc1C	u	u	n	18.4µM	n	u
Cc1ccc(-c2nc(C(Cl)Cl)c3ccccc3n2)cc1	u	21µM	n	21µM	n	u
O=C1NCCc2c1[nH]c1ccccc21	n	u	n	6.5µM	n	n
COc1ccc(-c2nsc(NC(=O)COc3ccc(C)c(C)c3)n2)cc1	x	x	n	x	x	x
CCn1c(SCC(=O)c2c[nH]c3ccccc23)nnc1-c1cccs1	14.6µM	16.4µM	n	u	n	u
CCc1ccc(CNC(=O)c2ccc(CSc3nc4ccncc4n3Cc3ccccc3)cc2)cc1	x	n	n	n	x	x

Compound activity from PubChem BioAssay.
